Measured values taken from ChEMBL document CHEMBL3433997, “St. Jude Leishmania screening dataset” (2016).

Experiments:
Assay type in all cases: functional
[1] = target: Solute carrier family 2, facilitated glucose transporter member 1 (Homo sapiens) (UniProt P11166); experiment: ST_JUDE_LEISH: Cytotoxicity at 2uM final concentration against transgenic Leishmania Mexicana promastigotes LmGLUT1 that are glucose transport deficient and complemented with the human glucose transporter GLUT1. Activity is measured by DNA content using SYBR green in vitro
[2] = target: Hexose transporter 1 (Plasmodium falciparum) (UniProt O97467); experiment: ST_JUDE_LEISH: Cytotoxicity at 2uM final concentration against transgenic Leishmania Mexicana promastigotes LmPfHT that are glucose transport deficient and complemented with the Plasmodium falciparum hexose transporter. Activity is measured by DNA content using SYBR green in vitro
[3] = target: Glucose transporter (Leishmania mexicana) (UniProt O61059); experiment: ST_JUDE_LEISH: Cytotoxicity at 2uM final concentration against transgenic Leishmania Mexicana promastigotes LmGT2 that are glucose transport deficient and complemented with the L. Mexicana glucose transporter 2. Activity is measured by DNA content using SYBR green in vitro

Sequence of Solute carrier family 2, facilitated glucose transporter member 1 (Homo sapiens) (P11166 whole entry): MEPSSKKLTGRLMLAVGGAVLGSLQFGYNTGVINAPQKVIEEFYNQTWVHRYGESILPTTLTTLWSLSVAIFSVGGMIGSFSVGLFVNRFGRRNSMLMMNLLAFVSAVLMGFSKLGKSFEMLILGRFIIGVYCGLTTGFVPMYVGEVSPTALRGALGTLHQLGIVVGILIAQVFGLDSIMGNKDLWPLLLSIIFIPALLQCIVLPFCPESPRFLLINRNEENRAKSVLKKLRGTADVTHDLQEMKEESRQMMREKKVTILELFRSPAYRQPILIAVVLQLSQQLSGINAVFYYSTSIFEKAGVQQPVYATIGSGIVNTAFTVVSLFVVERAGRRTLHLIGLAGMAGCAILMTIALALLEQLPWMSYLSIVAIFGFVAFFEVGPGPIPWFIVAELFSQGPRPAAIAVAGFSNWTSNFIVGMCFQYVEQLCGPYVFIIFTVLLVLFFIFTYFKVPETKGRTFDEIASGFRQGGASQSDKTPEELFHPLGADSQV

| SMILES | inhibition [1] | inhibition [2] | inhibition [3] |
| --- | --- | --- | --- |
| CCOC(=O)c1cncc(/C=C/c2cc(C)cnc2N)c1 | 5.82% | 8.59% | 8.04% |
| COc1ccc(CCn2c(=N)c(C(=O)NCc3ccccc3)cc3c(=O)n4cccc(C)c4nc32)cc1 | 12.7% | 13.6% | 7.48% |
| CC[C@H](C)CNC(=O)c1ccnc(-c2ccc(CN3CCC(N4CCCC4)CC3)cc2)c1 | 1.51% | 0.38% | 0.35% |
| COc1ccc2nccc([C@@H](O)CN3CCC(NCc4cc5ccccc5[nH]4)CC3)c2c1 | 17% | 23.5% | 4.85% |
| Cc1ccc(-n2c(Cc3cccc4ccccc34)nnc2SCCC#N)c(C)c1 | 5.99% | 5.29% | 8.9% |
| Cc1c(CCC#N)c(NCc2ccccc2)n2c(nc3ccccc32)c1C#N | 1.13% | 0.53% | -0.97% |
